Laboratory results published in PubChem BioAssay (NCATS).
Values joined by “and” are separate entries in the source; they are usually repeats but may differ in a detail not shown here. Equal values may be shown once. Results filed as inconclusive are left out. More than one record can exist for a structure, and the calls need not agree. Active and inactive are the calls of the source. Unless noted, calls follow the shape of the dose curve; as a rule, active = well fitted curve in the direction sought with a large enough effect; inconclusive = small, poorly fitted or top-dose-only effect, or another doubt; inactive = no such curve, though single readings can be large; an effect the other way counts as inactive or inconclusive.

Assays:
[1] = Primary qHTS for inhibitors of nuclear receptor binding SET domain protein 2 (NSD2) in an isogenic RCH-ACV NSD2 p.E1099K mutant (9B) (AID 1645876); also: nearly all actives have a fitted effect of over 70% in size; also: potency is read from the fitted curve at half-maximal effect; as to activity change, negative = viability loss: % is scaled to controls: 0 for no effect and ±100 for the full control effect
[2] = Primary qHTS for inhibitors of nuclear receptor binding SET domain protein 2 (NSD2) in an RCH-ACV wild type WT cells (2C) (AID 1645877); also: nearly all actives have a fitted effect of over 70% in size; also: potency is read from the fitted curve at half-maximal effect; as to activity change, negative = cell killing: % is scaled to controls: 0 for no effect and ±100 for the full control effect
[3] = target: Catechol O-methyltransferase (Homo sapiens) (UniProt P21964); assay: Confirmatory Screen for Target Class Profiling of Small Molecule Inhibitors of Methyltransferases (AID 1745852; calls by dose curve; also: potency is read from the fitted curve at half-maximal effect; as to activity change, negative = inhibition: % is scaled to controls: 0 for no effect and ±100 for the full control effect); conditions: MTase-Glo luminescence, SAH detection, recombinant enzyme; measured here: COMT max response; stronger effect = lower value
Sequence of Catechol O-methyltransferase (Homo sapiens) (P21964 whole entry, looked up): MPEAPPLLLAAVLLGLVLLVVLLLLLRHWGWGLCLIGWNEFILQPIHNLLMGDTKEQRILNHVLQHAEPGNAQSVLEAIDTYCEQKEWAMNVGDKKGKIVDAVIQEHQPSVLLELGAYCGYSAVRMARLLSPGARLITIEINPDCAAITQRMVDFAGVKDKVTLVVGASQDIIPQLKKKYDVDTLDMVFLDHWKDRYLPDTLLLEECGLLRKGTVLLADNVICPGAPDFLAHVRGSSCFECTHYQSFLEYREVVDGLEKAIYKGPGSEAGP

[4] = target: Guanidinoacetate N-methyltransferase (Homo sapiens) (UniProt Q14353); assay: as above; conditions: activity change, negative = inhibition: at 57.3 µM (top of the series) unless noted
[5] = target: Nicotinamide N-methyltransferase (Homo sapiens) (UniProt P40261); assay: as above; conditions: MTase-Glo luminescence, SAH detection, recombinant enzyme; measured here: NNMT max response; stronger effect = lower value
Sequence of Nicotinamide N-methyltransferase (Homo sapiens) (P40261 whole entry, looked up): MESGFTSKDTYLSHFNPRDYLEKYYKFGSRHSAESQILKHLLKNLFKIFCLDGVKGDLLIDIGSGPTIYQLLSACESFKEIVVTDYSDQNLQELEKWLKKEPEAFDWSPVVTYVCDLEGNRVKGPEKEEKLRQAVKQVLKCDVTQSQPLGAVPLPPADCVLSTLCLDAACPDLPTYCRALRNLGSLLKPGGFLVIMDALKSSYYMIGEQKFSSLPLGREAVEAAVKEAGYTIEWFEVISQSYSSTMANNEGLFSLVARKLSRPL

[6] = target: Phenylethanolamine N-methyltransferase (Homo sapiens) (UniProt P11086); assay: as above; conditions: MTase-Glo luminescence, SAH detection, recombinant enzyme; measured here: PNMT max response; stronger effect = lower value
Sequence of Phenylethanolamine N-methyltransferase (Homo sapiens) (P11086 whole entry, looked up): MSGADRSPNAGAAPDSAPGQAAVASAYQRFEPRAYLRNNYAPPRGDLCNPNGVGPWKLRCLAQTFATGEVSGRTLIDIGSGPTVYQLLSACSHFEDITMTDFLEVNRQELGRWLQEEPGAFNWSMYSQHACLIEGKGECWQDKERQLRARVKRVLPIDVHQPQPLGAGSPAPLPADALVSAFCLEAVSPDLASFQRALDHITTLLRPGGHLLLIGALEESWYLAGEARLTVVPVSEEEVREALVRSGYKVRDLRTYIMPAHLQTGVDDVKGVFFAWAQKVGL

[7] = target: Rap guanine nucleotide exchange factor 3 (Homo sapiens) (UniProt O95398); assay: Confirmatory qHTS for antagonist of cAMP-regulated guanine nucleotide exchange factor 3 (EPAC1) (AID 1645880); also: potency is read from the fitted curve at half-maximal effect; nearly all actives have a fitted effect of over 55% in size
Sequence of Rap guanine nucleotide exchange factor 3 (Homo sapiens) (O95398 whole entry, looked up): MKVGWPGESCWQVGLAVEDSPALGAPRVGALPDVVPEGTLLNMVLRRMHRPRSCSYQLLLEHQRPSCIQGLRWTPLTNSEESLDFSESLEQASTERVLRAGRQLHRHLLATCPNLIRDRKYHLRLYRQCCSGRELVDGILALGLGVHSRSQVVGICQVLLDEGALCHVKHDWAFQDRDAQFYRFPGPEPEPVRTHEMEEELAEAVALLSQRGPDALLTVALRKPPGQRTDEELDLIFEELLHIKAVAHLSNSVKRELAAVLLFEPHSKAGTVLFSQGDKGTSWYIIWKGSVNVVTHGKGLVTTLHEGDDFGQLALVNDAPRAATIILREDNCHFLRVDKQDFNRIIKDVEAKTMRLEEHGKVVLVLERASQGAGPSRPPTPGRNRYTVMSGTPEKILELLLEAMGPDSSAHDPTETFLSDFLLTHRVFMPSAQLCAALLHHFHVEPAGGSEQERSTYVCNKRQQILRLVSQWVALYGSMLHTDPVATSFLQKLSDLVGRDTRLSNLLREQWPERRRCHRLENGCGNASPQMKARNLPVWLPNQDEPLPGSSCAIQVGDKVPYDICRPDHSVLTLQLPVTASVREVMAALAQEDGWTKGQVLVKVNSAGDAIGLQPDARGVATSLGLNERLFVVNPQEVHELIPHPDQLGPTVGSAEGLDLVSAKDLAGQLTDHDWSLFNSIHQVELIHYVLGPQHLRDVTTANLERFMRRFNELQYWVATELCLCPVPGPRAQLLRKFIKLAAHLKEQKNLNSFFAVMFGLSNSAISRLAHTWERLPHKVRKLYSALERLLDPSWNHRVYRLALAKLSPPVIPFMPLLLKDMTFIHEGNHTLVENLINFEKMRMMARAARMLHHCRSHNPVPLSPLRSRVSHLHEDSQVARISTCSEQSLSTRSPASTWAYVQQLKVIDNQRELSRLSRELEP
Procedure, shortened: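 Nucleotide exchange uses 100 nM EPAC1, 250 nM RAP1B-BODIPY-GDP and 50 uM GDP, with compounds in a concentration-titration series. After 5 min at room temperature, fluorescence (480 nm ex/540 nm em) is read every 5 min for 30 min. Data are normalized to control ATA and DMSO.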

[8] = target: Rap guanine nucleotide exchange factor 3 (Homo sapiens) (UniProt O95398); assay: Confirmatory qHTS for agonist of cAMP-regulated guanine nucleotide exchange factor 3 (EPAC1) (AID 1645881);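 also: EPAC1 catalysed release of BODIPY-GDP from Rap1B seen as fluorescence loss; 100% = effect of cAMP agonist control; nearly all actives have a fitted effect of over 75% in size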
[9] = target: Rap guanine nucleotide exchange factor 4 (Homo sapiens) (UniProt Q8WZA2); assay: Confirmatory qHTS for antagonist of cAMP-regulated guanine nucleotide exchange factor 4 (EPAC2) (AID 1645885); also: potency is read from the fitted curve at half-maximal effect; nearly all actives have a fitted effect of over 25% in size
Sequence of Rap guanine nucleotide exchange factor 4 (Homo sapiens) (Q8WZA2 whole entry, looked up): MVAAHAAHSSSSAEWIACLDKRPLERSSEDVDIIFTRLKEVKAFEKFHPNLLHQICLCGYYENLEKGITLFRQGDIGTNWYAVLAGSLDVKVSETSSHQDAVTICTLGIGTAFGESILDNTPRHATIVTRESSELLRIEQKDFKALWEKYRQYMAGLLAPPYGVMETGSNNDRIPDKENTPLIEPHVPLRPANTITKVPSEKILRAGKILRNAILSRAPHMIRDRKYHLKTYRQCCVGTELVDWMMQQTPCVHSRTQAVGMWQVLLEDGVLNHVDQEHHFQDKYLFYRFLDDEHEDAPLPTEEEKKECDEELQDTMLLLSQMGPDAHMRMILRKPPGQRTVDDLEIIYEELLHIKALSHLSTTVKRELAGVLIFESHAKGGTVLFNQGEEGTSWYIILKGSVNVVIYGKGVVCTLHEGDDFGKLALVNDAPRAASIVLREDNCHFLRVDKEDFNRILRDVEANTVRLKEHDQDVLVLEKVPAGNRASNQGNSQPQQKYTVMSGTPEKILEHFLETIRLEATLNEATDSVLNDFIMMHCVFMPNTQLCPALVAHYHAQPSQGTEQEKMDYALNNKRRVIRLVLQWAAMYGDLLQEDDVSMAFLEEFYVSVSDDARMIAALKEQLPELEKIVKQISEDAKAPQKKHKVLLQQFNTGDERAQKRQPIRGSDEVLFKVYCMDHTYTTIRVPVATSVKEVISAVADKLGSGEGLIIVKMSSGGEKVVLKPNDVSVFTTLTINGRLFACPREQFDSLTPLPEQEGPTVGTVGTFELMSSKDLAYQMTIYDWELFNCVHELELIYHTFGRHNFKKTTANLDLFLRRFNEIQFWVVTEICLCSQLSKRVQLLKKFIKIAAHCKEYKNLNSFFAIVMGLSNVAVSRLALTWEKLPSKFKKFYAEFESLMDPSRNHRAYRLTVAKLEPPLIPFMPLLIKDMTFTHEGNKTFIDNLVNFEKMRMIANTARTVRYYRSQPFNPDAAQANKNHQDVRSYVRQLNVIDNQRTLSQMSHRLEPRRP

[10] = target: Rap guanine nucleotide exchange factor 3 (Homo sapiens) (UniProt O95398); assay: Counterscreen qHTS for antagonist of cAMP-regulated guanine nucleotide exchange factor 3 (EPAC1) (AID 1645888);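 also: fluorescence loss as bound BODIPY-GDP is released from Rap1B; % of control where 0% means no effect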
Procedure, shortened: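 Rap1B–BODIPY-GDP (250 nM) with 50 uM GDP; compounds pin-transferred to 9.74 nM–152 uM final (activator) or from 7.32 nM upwards (inhibitor). Fluorescence Ex/Em 480/540 nm read at 5 and 30 min, then after adding cAMP or buffer, at room temperature.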

Question: Which Potency [1] does the source give for CC(=O)O[C@@H]1CC[C@@]2(C)C(CC[C@]3(C)C2[C@H](O)C=C2[C@H]4[C@@H](C)[C@H](C)CC[C@]4(C)CC[C@]23C)[C@@]1(C)C(=O)O (stereo not given in full) here?
Answer: inactive

Question: And the Potency [2]?
Answer: inactive

Question: Which results are given for CCc1cc(C(N)=O)ccc1-n1nc(C(C)C)c2c(-n3cnc(-c4cnn(C)c4)c3)ccnc21?
Answer: Potency [1]: 1.18 µM (active); Potency [2]: 1.05 µM (active)

Question: Which results are given for C=C[C@]1(C)C[C@H](O)[C@H]2C(=C)C(=O)O[C@@H]2[C@H]1C(=C)CO?
Answer: Potency [1]: 18.3 µM (active); Potency [2]: 14.5 µM (active)

Question: For Cc1nc2ccc(CN(C)c3ccc(C(=O)NC(CCC(=O)O)C(=O)O)s3)cc2c(=O)[nH]1 (stereo not given), which Potency [1] is on record?
Answer: 0.0092 µM (active)

Question: And the Potency [2]?
Answer: 0.0092 µM (active)

Question: Which results are given for OC[C@H]1O[C@@H](OC/C=C/c2ccc(O)cc2)[C@H](O)[C@@H](O)[C@@H]1O?
Answer: Potency [1]: inactive; Potency [2]: inactive

Question: Which Potency [1] does the source give for CC(C)CC(=O)c1c(O)cc2c(c1O)C(CC(C)C)C1=C(O2)C(C)(C)C(=O)C(C)(C)C1=O (stereo not given) here?
Answer: 10 µM (active)

Question: What about the Potency [2] of the same molecule?
Answer: 7.96 µM (active)

Question: What does the source list for Cc1cc2c(c(=O)o1)C=C1CC[C@H]([C@H](C)Cn3cnc(=N)c4[nH]cnc43)C[C@@H]1O2?
Answer: Potency [1]: inactive; Potency [2]: inactive

Question: With C=C1C(=O)OC2/C=C(\C)CC3C=C(CC/C=C(\C)CCC12)C(=O)O3 (stereo not given) as the molecule, how does the Potency [1] read?
Answer: 12.7 µM (active)

Question: And the Potency [2]?
Answer: 4.5 µM (active)

Question: For CC(C)(C)NC(=O)[C@H]1CC[C@H]2[C@@H]3CC[C@H]4NC(=O)CC[C@]4(C)[C@H]3CC[C@]12C, which Potency [1] is on record?
Answer: inactive

Question: What about the Potency [2] of the same molecule?
Answer: inactive

Question: What does the source list for CC1(C)CCC2(C(=O)OC3OC(COC4OC(CO)C(O)C(O)C4O)C(O)C(O)C3O)CCC3(C)C(=CCC4C5(C)CCC(OC6OCC(O)C(O)C6O)C(C)(C)C5CCC43C)C2C1O (stereo not given)?
Answer: activity change, negative = viability loss [1]: -12.3% [at 9.23 µM] (inactive); activity change, negative = cell killing [2]: -18.7% [at 9.23 µM] (inactive)

Question: Which results are given for C[C@@H]1COCCN1c1cc(=O)n2c(n1)N(Cc1cncc(Cl)c1)[C@H](C(F)(F)F)CC2?
Answer: Potency [1]: 6.51 µM (active); Potency [2]: 6.51 µM (active) and inactive

Question: With C=C1CC[C@@H]2[C@](C)(CO)[C@H](O)CC[C@@]2(C)[C@@H]1C/C=C1/C(=O)OCC1O (stereo not given in full) as the molecule, how does the Potency [1] read?
Answer: 14.5 µM (active)

Question: What about the Potency [2] of the same molecule?
Answer: 7.28 µM (active)

Question: With C=C1CO[C@@]2(O[C@H]3CC4C5CC=C6C[C@@H](O)C[C@@H](O[C@@H]7OC[C@H](O)[C@H](O[C@@H]8OC[C@@H](O)[C@H](O)[C@H]8O)[C@H]7O[C@@H]7O[C@@H](C)[C@H](OC(C)=O)[C@@H](OC(C)=O)[C@H]7OC(C)=O)[C@]6(C)C5CC[C@]4(C)[C@@H]3[C@@H]2C)[C@@H](O)[C@H]1OC1OC(C)C(O)C(O)C1O (stereo not given in full) as the molecule, how does the Potency [1] read?
Answer: 2.18 µM (active)

Question: What about the Potency [2] of the same molecule?
Answer: 2.18 µM (active)

Question: What does the source list for C=C1C(=O)O[C@@H]2[C@H]1CC[C@H](C)C(CCC(=O)O)C2(C)O (stereo not given in full)?
Answer: Potency [1]: 18.3 µM (active); Potency [2]: 12.9 µM (active)

Question: With CCc1cccc(CC)c1-n1c(C=C(C)C)c(C(=O)N2CCNCC2)cc(-c2nc(-c3ccc(C(F)(F)F)cc3)cs2)c1=O as the molecule, how does the Potency [1] read?
Answer: 8.93 µM (active)

Question: What about the Potency [2] of the same molecule?
Answer: 10 µM (active)

Question: With Cc1cc(-c2nc3cc(F)ccc3s2)ccc1NC(=O)[C@@H](N)CCCCN as the molecule, how does the Potency [1] read?
Answer: 5.25 µM (active)

Question: What about the Potency [2] of the same molecule?
Answer: 4.17 µM (active)

Question: What does the source list for CC(=O)O[C@@H]1C[C@@]23C[C@@]24CC[C@H](O[C@@H]2OC[C@H](O)[C@H](O)[C@H]2O)C(C)(C)[C@@H]4CC[C@H]3[C@]2(C)[C@@H](O)C34O[C@H](C[C@@H](C)[C@@H]3[C@@]12C)[C@@H](C(C)(C)O)O4?
Answer: Potency [1]: inactive; Potency [2]: inactive

Question: Which Potency [1] does the source give for CC(C)C[C@@H]1NC(=O)[C@@H]2C[C@@]34C[C@@H]5[C@@]6(C)CCCC(C)(C)C6CC[C@@]5(C)N(c5ccccc53)[C@H]4N2C1=O (stereo not given in full) here?
Answer: 3.55 µM (active)

Question: And the Potency [2]?
Answer: 3.99 µM (active)

Question: Which Potency [1] does the source give for Cc1ccc(CNc2ncnc3ccc(-c4ccc(CO)o4)cc23)o1 here?
Answer: 2.58 µM (active)

Question: What about the Potency [2] of the same molecule?
Answer: 2.3 µM (active)

Question: What about the activity [3] of the same molecule?
Answer: -5.85%

Question: What about the activity change, negative = inhibition [4] of the same molecule?
Answer: -1.25%

Question: What about the activity [5] of the same molecule?
Answer: -7.73%

Question: And the activity [6]?
Answer: -9.87%

Question: Which Potency [1] does the source give for COc1c(CCC(=O)O)cccc1O[C@@H]1O[C@H](CO)[C@@H](O)[C@H](O)[C@H]1O here?
Answer: inactive

Question: What about the Potency [2] of the same molecule?
Answer: inactive

Question: And the activity [3]?
Answer: -74.9%

Question: What about the activity change, negative = inhibition [4] of the same molecule?
Answer: 2.56%

Question: What about the activity [5] of the same molecule?
Answer: 0.561%

Question: And the activity [6]?
Answer: -9.51%

Question: Which results are given for C=C1C(=O)OC2C(OC(=O)C=C(C)C)C(C)=C3C(=O)C=C(C)C3C(O)C12 (stereo not given)?
Answer: Potency [1]: 10.1 µM (active); Potency [2]: 3.19 µM (active); activity [3]: -65.9%; activity change, negative = inhibition [4]: -0.769%; activity [5]: 2.7%; activity [6]: 4.72%

Question: Which results are given for Cc1cn(CCN2CCN(c3ccccc3-c3cc(C#N)cc(C(=O)NCCCN4CCCC4)c3)CC2)c2ccccc12?
Answer: Potency [1]: 6.49 µM (active) and 6.61 µM (active); Potency [2]: 5.78 µM (active) and 6.61 µM (active); activity [3]: 3.99%; activity change, negative = inhibition [4]: 10.2%; activity [5]: -4.29%; activity [6]: 2.94%

Question: With O=C(O)CSc1cc(NS(=O)(=O)c2ccc(Br)cc2)c2ccccc2c1O as the molecule, how does the Potency [1] read?
Answer: 7.28 µM (active)

Question: What about the Potency [2] of the same molecule?
Answer: 4.09 µM (active)

Question: And the Potency [7]?
Answer: 84.9 µM (active)

Question: And the outcome [8]?
Answer: inactive

Question: What about the Potency [9] of the same molecule?
Answer: 47.8 µM (active)

Question: And the outcome [10]?
Answer: inactive

Question: With COc1cc2c(NC3CCN(C(C)C)CC3)nc(N3CCC(F)(F)CC3)nc2cc1OCCCN1CCCC1 as the molecule, how does the Potency [1] read?
Answer: 20.5 µM (active)

Question: What about the Potency [2] of the same molecule?
Answer: 11.5 µM (active)

Question: And the activity [3]?
Answer: -11.2%

Question: What about the activity change, negative = inhibition [4] of the same molecule?
Answer: -0.0366%

Question: What about the activity [5] of the same molecule?
Answer: -8.4%

Question: What about the activity [6] of the same molecule?
Answer: -0.61%

Question: Which results are given for CCCSc1nc(N[C@@H]2C[C@H]2c2ccc(F)c(F)c2)c2nnn([C@@H]3C[C@H](OCCO)[C@@H](O)[C@H]3O)c2n1?
Answer: Potency [1]: 25.8 µM (active); Potency [2]: 18.3 µM (active); activity [3]: -40.7%; Potency [4]: 48.2 µM (active); activity [5]: -50.5%; activity [6]: -36.5%

Question: Which Potency [1] does the source give for CCCCCc1ccc(/C=C/C(=O)Nc2cc(Cl)ccc2C(=O)O)cc1 here?
Answer: inactive

Question: And the Potency [2]?
Answer: inactive

Question: What about the activity [3] of the same molecule?
Answer: -6.7%

Question: And the Potency [4]?
Answer: 42.9 µM (active)

Question: What about the activity [5] of the same molecule?
Answer: -47.8%

Question: What about the activity [6] of the same molecule?
Answer: -21.5%

Question: Which Potency [1] does the source give for O=C(c1ccccc1)c1c(O)cc(O)cc1O[C@@H]1O[C@H](CO)[C@@H](O)[C@H](O)[C@H]1O here?
Answer: inactive

Question: And the Potency [2]?
Answer: inactive

Question: What about the activity [3] of the same molecule?
Answer: -80.6%

Question: What about the activity change, negative = inhibition [4] of the same molecule?
Answer: -2.61%

Question: And the activity [5]?
Answer: -5.29%

Question: What about the activity [6] of the same molecule?
Answer: -6.01%
